Assay results: PubChem BioAssay AID652039 (The Scripps Research Institute Molecular Screening Center, 2013)
Where “and” joins values, the source holds several entries; their conditions need not be identical. Equal entries are not always repeated. About 3,300 (0.89%) of roughly 370,000 compounds were called active. What follows is part of a selection rich in actives, with near analogues and random picks from the rest. A number with no mark means an inactive call.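 How the source made its calls: active means activation above the mean of all tested compounds plus 3 SD, computed per campaign excluding outliers beyond control limits (cut at about 13% in these data); inactive means the rest.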

These compounds were tested against Kallikrein-7 (Homo sapiens) (UniProt P49862) (assay: activation of human kallikrein-7 proenzyme – biochemical, fluorescence intensity, primary screen (AID 652039)). Conditions: purified proKLK7, EDANS-DABCYL substrate fluorescence; at 7 µM; active compounds read high; 100% is mature enzyme control, 0% vehicle.
Kallikrein-7 (Homo sapiens), sequence (P49862 whole entry, looked up): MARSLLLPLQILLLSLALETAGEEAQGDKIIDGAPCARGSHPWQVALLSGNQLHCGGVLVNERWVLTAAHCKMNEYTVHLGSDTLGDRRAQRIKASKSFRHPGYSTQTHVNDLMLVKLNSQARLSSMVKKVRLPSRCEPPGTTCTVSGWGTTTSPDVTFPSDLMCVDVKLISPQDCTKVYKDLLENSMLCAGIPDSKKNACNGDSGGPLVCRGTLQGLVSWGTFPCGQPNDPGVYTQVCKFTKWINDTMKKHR

| SMILES | activation |
| --- | --- |
| COC(=O)c1ccc(C2C3=C(Nc4nnnn42)c2ccccc2OC3)cc1 (stereo unspecified) | 30.4% (active) |
| Cc1ccc(-n2c(=O)c(C#N)cc3c(=O)n4ccccc4nc32)cc1C | 2.54% |
| N#Cc1ccccc1OC[C@@H](O)CN1CCC(C(O)(c2ccccc2)c2ccccc2)CC1 | 0.62% |
| Cc1ccc(C2=CCN(C)C(=O)N2c2ccc(Cl)cc2)cc1 | 0.11% |
| CCN(CC(=O)Nc1c(F)cccc1F)C(=O)c1cnc(C)cn1 | -0.38% |
| O=C(Nc1cccc(Cl)c1)OC1CC2CC1[C@H]1CCCCN1[C@H]2Cc1ccccc1 (stereo partly specified) | -0.47% |
| COc1ccc(Cn2cc(COC(=O)N(C)Cc3ccccc3)nn2)cc1 | 0.16% |
| CC1CCCN(c2cccc3c2S(=O)(=O)N(Cc2ccc(F)cc2)[C@@H](C)[C@H](c2ccccc2)O3)C1 (stereo partly specified) | -0.65% |
| Cc1ccc(NC(=O)CN(C)C(=O)COC(=O)c2nccnc2N)cc1 | 8.05% |
| CC(=O)N1CCN(C(=O)c2cc(-c3ccc(C)o3)nc3ccccc23)CC1 | 35.2% (active) |
| COc1c(N2CCN(C(=S)Nc3ccccc3F)C(C)C2)c(F)cc2c(=O)c(C(=O)O)cn(C3CC3)c12 (stereo unspecified) | 17.9% (active) |
| C=CCN(C(=O)[C@@H](CCCC)[C@@H](O)c1ccc(Cl)cc1)c1ccccc1 | 0.33% |
| Cc1cc2nc(C(F)(F)F)cc(-c3cccs3)n2n1 | -1.33% |
| O=C(OC12CCCN(C1)/C(=C/c1ccccc1)C2)c1ccco1 (stereo unspecified) | 0.07% |
| CCOC(=O)[C@@]12CCC3=C1N(CCC3)C(=O)[C@H](CC(=O)N1CCN(C(=O)c3ccco3)CC1)C2 | 0.06% |
| O=S1(=O)c2c(NCc3ccco3)cccc2Oc2ccccc2CN1Cc1cn(Cc2cccc(C(F)(F)F)c2)nn1 | -9.73% |
| O=C(N1CCOCC1)N1CC[C@H]2[C@H](CCCN2Cc2ccc(F)cc2)C1 | 0.18% |
| CN(C)c1ccc(C2Nc3ccccc3C(=O)N2NS(=O)(=O)c2ccccc2)cc1 (stereo unspecified) | 4.94% |
| CCOc1ccc(N2C(=O)CC(N(CCc3ccc(OC)c(OC)c3)C(=S)Nc3ccccc3)C2=O)cc1 (stereo unspecified) | 0.29% and 0.35% |

| SMILES | activation |
| --- | --- |
| Cc1ccccc1Cn1nc(C)c(NC(=O)C(F)(F)F)c1C | -0.19% |
| CCCc1cc(=O)oc2c(C)c(OCC(=O)N3CCC(C(=O)O)CC3)ccc12 | 0.06% |
| O=C(Nc1nncs1)c1cccc(S(=O)(=O)N2CCCCC2)c1 | 0.4% |
| CNc1cncc(-c2ccc(NS(C)(=O)=O)cc2)n1 | 128% (active) |
| COP(=O)(O)CNC(=O)OCc1ccccc1 | -0.07% |
| Nc1ccccc1-c1nc2ccncc2[nH]1 | 86.7% (active) |
| COc1ccc(N2CCN(CCNS(=O)(=O)c3ccc(Cl)s3)CC2)cc1 | -0.36% |
| Cc1cc(NC(=O)CCN2CCN(Cc3ccccc3)CC2)ccc1Br | 0.91% |
| CCOC(=O)COc1cc(OCC(=O)OCC)c2c(=O)cc(-c3ccccc3)oc2c1 | 13.1% (active) |
| O=C(CSc1nc2c(c(=O)[nH]1)CCCC2)N1CCCCC1 | 0.8% |
| C/C(N)=C(/C#N)C(=O)COC(=O)c1cc(-c2cccc(Br)c2)nc2ccccc12 | 0.31% |
| O=C(CSc1ncccn1)NC(=O)NCc1ccccc1 | -0.82% |
| COc1ccc(-n2c(SCC(=O)Nc3ccc4c(c3)OCCO4)nnc2-c2ccc(Cl)cc2)cc1 | -0.65% |
| COc1ccc(CCNC(=O)COc2cc(C)cc3oc(=O)c(C)c(C)c23)cc1OC | -0.02% |
| Cc1ccccc1CN1CCCCC(NC(=O)c2cccc(C#N)c2)C1=O (stereo unspecified) | -1.15% |
| CN1CCCc2nc(-c3ccccc3)ccc21 | 7.88% |
| O=C(/C=C/[C@H]1O[C@@H](n2cnc3c(NC(=O)c4ccccc4)ncnc32)[C@H](O)[C@@H]1O)NCc1ccccc1 | 0.53% |
| CCn1c2ccccc2c2cc(NC(=O)CSc3nnc(-c4ccccc4)n3-c3ccc(C)cc3)ccc21 | -0.54% |
| COC(=O)[C@]12C[C@H](CC(=O)N3CCN(C(=O)C4CC4)CC3)C(=O)N(Cc3ccc4c(c3)OCO4)C1=C[C@H](C(C)(C)C)O[C@@H]2C | 0.05% |

| SMILES | activation |
| --- | --- |
| COc1ccc(-c2cc(C(F)(F)F)nc(S(C)(=O)=O)n2)cc1OC | 15.4% (active) |
| C=CCN1C(C(=O)OC)CN(Cc2cn(Cc3ccccc3)nn2)CCS1(=O)=O (stereo unspecified) | 0.39% |
| CCCCNC(=O)CCn1c(=O)c2ccccc2n(Cc2cc(C)ccc2C)c1=O | -0.3% |
| COc1ccc(CSc2nnc(-c3cccc(C)c3)n2C)cc1 | -0.66% |
| CCC(CO)Nc1cccc2c1S(=O)(=O)N(Cc1cn(Cc3ccccc3C(F)(F)F)nn1)Cc1ccccc1O2 (stereo unspecified) | 0.4% |
| Cc1c(C(C)c2ccccc2O)[nH]c2ccccc12 (stereo unspecified) | 0.01% |
| Cn1c(=O)c2cc(NC(=O)NCCc3cccs3)ccc2n1Cc1cccc(C(F)(F)F)c1 | -1.5% |
| CC(C)CNc1cccc2c1S(=O)(=O)N(Cc1cn(Cc3ccc(Cl)cc3)nn1)Cc1ccccc1O2 | -9.81% |
| COC(=O)c1c(C)c(C)nc(N)c1C#N | 33.8% (active) |
| C=CCn1c(N)c(S(=O)(=O)c2cccs2)c2nc3ccccc3nc21 | 26.2% (active) |
| CC(=O)Nc1nc(C)c(-c2csc(Nc3ccc(S(N)(=O)=O)cc3)n2)s1 | 118% (active) |
| COC(=O)[C@]12C[C@H](CC(=O)N3CCOCC3)C(=O)N(Cc3ccc(Cl)cc3Cl)C1=C[C@H](COCc1ccccc1)O[C@@H]2C | 0.05% |
| COCc1c(N)c(C)nc(Cl)c1C#N | -1.78% |
| O=C(NC1CCCCN(Cc2cccc(C(F)(F)F)c2)C1=O)c1ccccc1I (stereo unspecified) | 0.36% |
| CCOC(=O)[C@]12CCCCC/C=C\1N(Cc1ccc(OC)cc1)C(=O)[C@H]2CC(=O)NCCCN1CCCC1=O | -0.22% |
| CCOC(OCC)c1ccc(/C=C\c2nccc(N)n2)cc1 | 47.7% (active) |
| Cc1ccc(Cn2cc(CN3[C@@H](C)COc4cc(Br)ccc4S3(=O)=O)nn2)cc1 | 0.74% |
| COc1ccc(-c2cc(-c3nnc(SCc4ccc([N+](=O)[O-])cc4)n3N)[nH]n2)cc1 | 0.29% |
